Structures are written as SMILES. The panel holds about 83,000 compounds, 20% with a hit somewhere; the sample as a whole holds those more often.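 Negative percent growth values reflect cell death: -40 means 40% of the cells present at the start died, and -100 means all died.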 Unmarked numbers belong to inactive results. Activity calls are given as the source filed them. The calls were made as follows: active = growth percent below 10; inactive = the rest.

For this assay, the system named is HL-60(TB) leukemia. The experiment in a line: NCI-60 one-dose screen, 48 h (100 = growth as untreated, 0 = no growth, -100 = all killed). To be noted: 10 µM unless noted.
Consider `CCN(CC)CCCCCCNc1cc(OC)c(Cl)c2cccnc12`, for which the growth is 119%. Regarding `O=C(/C=C/c1ccc(Br)cc1)c1ccccc1`, the growth is 81.5%. For `COc1cc(C(=O)/C=C/c2ccc3nc(-c4cc(F)cc(F)c4)sc3c2)cc(OC)c1OC` the value was 60.1%; for `CN1CCN(C(=O)[C@]23CCC(C)(C)C[C@H]2C2=CC[C@@H]4[C@@]5(C)C/C(=C/c6cccnc6)C(=O)C(C)(C)[C@@H]5CC[C@@]4(C)[C@]2(C)CC3)CC1`, -32.4% (active); for `CCOC(=O)Cn1c(=O)c2c3ccccc3n(C)c2n2nnc(-c3ccccc3)c12`, 68.5%.

As to `O=S(=O)(NCCNc1nccc(-c2c(-c3ccc(F)c(O)c3)nc3sccn23)n1)c1ccc(O)cc1`, the growth is 41.8%. Take `COc1nc2c(cc1S(=O)(=O)c1ccccc1)CCc1c-2cnn1-c1ccccc1`: the growth is 58.7%. For `O=C(O)c1ccc2c(c1)nc(Nc1cccc(Cl)c1)c1ccncc12` the value was -28.6% (active). Under `O=C1NCN(CCO)CN1` stands 97.5%; under `Nc1c2c(c(O)c3c1=C(CO)C=N3)=NCCS2`, -33.7% (active); under `Cn1c(-c2ccccc2)cc(=O)n1-c1ccccc1`, 109%. Under `CC(C)(Sc1cc(C(C)(C)C)c(O)c(C(C)(C)C)c1)Sc1cc(C(C)(C)C)c(OC(=O)CCCC(=O)O)c(C(C)(C)C)c1` stands 67.6%; under `COc1cccc(CNc2cccc3cn[nH]c23)c1O`, 144%. For `Cc1cc2cn3c4ccc(O)cc4nc(N)c3c2cc1C`, the growth was -32.5% (active). Turning to `N#CSCc1c(Cl)cccc1Cl`, the growth was 88.9%.
